Potency data for 34 molecules are collected here from PubChem BioAssay (NCATS).

Several values for one entry are separate records, joined by “and”; a condition that tells them apart may be missing. Equal entries are not always repeated. Records with an inconclusive call do not appear. Entries that show only a call come without a potency. Activity calls are given as the source filed them. Unless noted, calls come from the whole dose curve; as a rule, active = well fitted curve in the direction sought with a large enough effect in the repeat runs; inconclusive = weak or mixed curves; inactive = no such curve, though single readings can be large; an effect the other way counts as inactive or inconclusive.

Chain of Cytochrome P450 2C9 (Homo sapiens) (P11712 whole entry, looked up): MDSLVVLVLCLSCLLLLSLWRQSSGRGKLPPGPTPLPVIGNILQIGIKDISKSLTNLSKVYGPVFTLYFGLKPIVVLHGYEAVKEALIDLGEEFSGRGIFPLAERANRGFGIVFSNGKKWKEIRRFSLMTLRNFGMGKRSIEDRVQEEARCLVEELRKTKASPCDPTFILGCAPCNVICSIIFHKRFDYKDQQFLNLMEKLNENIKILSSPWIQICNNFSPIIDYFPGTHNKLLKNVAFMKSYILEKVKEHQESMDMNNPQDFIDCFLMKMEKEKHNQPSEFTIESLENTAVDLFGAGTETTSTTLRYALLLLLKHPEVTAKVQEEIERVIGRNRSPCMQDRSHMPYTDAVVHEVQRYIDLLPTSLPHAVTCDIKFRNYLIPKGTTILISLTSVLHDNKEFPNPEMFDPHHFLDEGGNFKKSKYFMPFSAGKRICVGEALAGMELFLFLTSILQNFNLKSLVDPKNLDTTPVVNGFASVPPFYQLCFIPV

Tested on in the first assay: not listed separately
Put plainly: A High-Content qHTS Against Drug Library for the Identification of Small Molecules that Inhibit DYT1 Early Onset Primary Dystonia-Associated Cell Pathology (AID 1645839; calls by dose curve). To be noted: HEK293 Flp-In EGFP-delE TorsinA, punctate imaging, 48 h; series mostly up to 46.1 µM. The essentials: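 In this high-content image screen, delE TorsinA mislocalization in inducible Flp-In 293 cells is scored as %pathology, with cell count serving as the counterscreen. Compound exposure lasts 48 h under tetracycline induction in reduced-serum medium.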
(In general: qHTS replaces the single test concentration by a dilution series.)
`CCCOc1ccc(C(=O)OCCN(CC)CC)cc1N`: the Potency entry was “inactive”.

Regarding `COc1cc2c(Nc3ccc(Br)cc3F)ncnc2cc1OCC1CCN(C)CC1`, the Potency entry was “inactive”.

For the molecule `COc1cc([C@@H]2c3cc4c(cc3[C@H](O)[C@H]3COC(=O)[C@H]23)OCO4)cc(OC)c1OC`, the Potency entry is “inactive”.

As for `COc1ccccc1OCC(O)COC(N)=O` (stereo not drawn), the Potency entry is “inactive”.

Turning to `O=NN(CCCl)C(=O)NC1CCCCC1`, the Potency entry is “inactive”.

As to `CN1CCN(c2c(F)cc3c(=O)c(C(=O)O)cn4c3c2OCN4C)CC1`, the Potency result was “inactive”.

Consider `COc1cc(NCc2ccc3nc(N)nc(N)c3c2C)cc(OC)c1OC`, for which the Potency entry is “inactive”.

In the next assay the target is Cytochrome P450 2D6 (Homo sapiens) (UniProt P10635). In words: Cytochrome P450 family 2 subfamily D member 6 (CYP2D6) small molecule antagonists: luciferase biochemical (cell-free) qHTS assay (AID 1645840). Note: nearly all actives have a fitted effect of over 55% in size. Note: potency is the fitted concentration of half-maximal effect. To be noted: P450-Glo CYP2D6 enzyme, luciferin luminescence, 1 h; series mostly up to 57.4 µM. The essentials: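 P450-Glo luminescent screen: recombinant CYP2D6 enzyme–proluciferin substrate mix preincubated with compound 10 min at room temperature, then NADPH regeneration added for 1 h at room temperature. Detection reagent added for 20 min; luciferin light read as relative luminescence units.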
Chain of Cytochrome P450 2D6 (Homo sapiens) (P10635 whole entry, looked up): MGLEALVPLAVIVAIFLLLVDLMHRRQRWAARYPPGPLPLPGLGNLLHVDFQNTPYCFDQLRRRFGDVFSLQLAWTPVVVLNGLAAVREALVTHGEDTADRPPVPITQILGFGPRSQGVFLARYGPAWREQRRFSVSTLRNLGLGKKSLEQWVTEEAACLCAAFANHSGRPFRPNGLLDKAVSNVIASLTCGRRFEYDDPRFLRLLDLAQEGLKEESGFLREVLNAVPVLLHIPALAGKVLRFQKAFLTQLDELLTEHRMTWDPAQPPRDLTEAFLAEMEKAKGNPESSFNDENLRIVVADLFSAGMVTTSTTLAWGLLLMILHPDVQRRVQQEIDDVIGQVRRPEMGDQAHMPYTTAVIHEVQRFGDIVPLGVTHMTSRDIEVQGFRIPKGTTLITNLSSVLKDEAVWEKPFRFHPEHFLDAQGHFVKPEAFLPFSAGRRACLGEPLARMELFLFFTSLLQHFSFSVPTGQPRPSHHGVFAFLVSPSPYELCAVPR
For `Cc1ncc([N+](=O)[O-])n1CCO`, the Potency result was “inactive”.

Regarding `S=P(N1CC1)(N1CC1)N1CC1`, the Potency is 53 µM (active).

As for `CO[C@@H]1[C@@H](OC(N)=O)[C@@H](O)[C@H](Oc2ccc3c(O)c(NC(=O)c4ccc(O)c(CC=C(C)C)c4)c(=O)oc3c2C)OC1(C)C`, the Potency result was “inactive”.

On to `COc1c(N2CCNC(C)C2)c(F)cc2c(=O)c(C(=O)O)cn(C3CC3)c12` (stereo not drawn), for which the Potency result is “inactive”.

On to `Cc1ccnc2c1NC(=O)c1cccnc1N2C1CC1`, for which the Potency result is “inactive”.

As for `CCOc1cc(N)c(Cl)cc1C(=O)NCC1CN(Cc2ccc(F)cc2)CCO1` (stereo not drawn), the Potency was 15.5 µM (active).

Consider `CCn1cc(C(=O)O)c(=O)c2cc(F)c(N3CCNCC3)cc21`, for which the Potency entry is “inactive”.

As to `CN1CCN(c2c(F)cc3c(=O)c(C(=O)O)cn(CCF)c3c2F)CC1`, the Potency result is “inactive”.

For the molecule `CC(=O)[C@H]1CC[C@H]2[C@@H]3CC=C4C[C@@H](O)CC[C@]4(C)[C@H]3CC[C@]12C`, the Potency result was “inactive”.

Turning to `COc1ncnc(NS(=O)(=O)c2ccc(N)cc2)c1OC`, the Potency entry was “inactive”.

With `CC(C)(Sc1cc(C(C)(C)C)c(O)c(C(C)(C)C)c1)Sc1cc(C(C)(C)C)c(O)c(C(C)(C)C)c1`, the Potency entry was “inactive”.

As to `O=c1cc(O)c(Cl)c[nH]1`, the Potency entry was “inactive”.

With `Cc1noc(NS(=O)(=O)c2ccc(N)cc2)c1C`, the Potency entry is “inactive”.

Turning to `COc1cccc(N(C)C(=S)Oc2ccc3c(c2)CCCC3)n1`, the Potency result was “inactive”.

In the case of `O=c1oc2c(O)c(O)cc3c(=O)oc4c(O)c(O)cc1c4c23`, the Potency entry is “inactive”.

`Cc1nnc(NS(=O)(=O)c2ccc(N)cc2)s1`: the Potency result is “inactive”.

For `Nc1ccc(S(=O)(=O)Nc2ccccn2)cc1`, the Potency result was “inactive”.

For the molecule `NNC(=O)c1ccncc1`, the Potency result is “inactive”.

Consider `NC(N)=NC(N)=NCCc1ccccc1`, for which the Potency is 6.17 µM (active).

Turning to `CC(C)(C)NC(=O)[C@H]1CC[C@H]2[C@@H]3CC[C@H]4NC(=O)C=C[C@]4(C)[C@H]3CC[C@]12C`, the Potency entry is “inactive”.

Consider `CCOC(=O)c1ccc(C#Cc2ccc3c(c2)C(C)(C)CCS3)nc1`, for which the Potency entry is “inactive”.

For the molecule `CNC1CCCN(c2c(F)cc3c(=O)c(C(=O)O)cn(C4CC4)c3c2OC)C1` (stereo not drawn), the Potency entry was “inactive”.

For `CCN[C@H]1C[C@H](C)S(=O)(=O)c2sc(S(N)(=O)=O)cc21`, the Potency result was “inactive”.

`O=C(NCC1CN(c2ccc(N3CCOCC3=O)cc2)C(=O)O1)c1ccc(Cl)s1` (stereo not drawn): the Potency result was “inactive”.

For `CCn1cc(C(=O)O)c(=O)c2cc(F)c(N3CCNCC3)nc21`, the Potency entry is “inactive”.

As to `O=C(O)CSCC(=O)NC1CCSC1=O` (stereo not drawn), the Potency result was “inactive”.

For the molecule `CNNCc1ccc(C(=O)NC(C)C)cc1`, the Potency result is “inactive”.

Take `CCCOc1ccc(C(=O)OCCN(CC)CC)cc1N`: the Potency is 6.17 µM (active) and 6.74 µM (active).

Turning to `COc1cc2c(Nc3ccc(Br)cc3F)ncnc2cc1OCC1CCN(C)CC1`, the Potency entry is “inactive”.

Consider `COc1cc([C@@H]2c3cc4c(cc3[C@H](O)[C@H]3COC(=O)[C@H]23)OCO4)cc(OC)c1OC`, for which the Potency result was “inactive”.

As to `COc1ccccc1OCC(O)COC(N)=O` (stereo not drawn), the Potency entry is “inactive”.

Turning to `O=NN(CCCl)C(=O)NC1CCCCC1`, the Potency result is “inactive”.

Regarding `CN1CCN(c2c(F)cc3c(=O)c(C(=O)O)cn4c3c2OCN4C)CC1`, the Potency entry is “inactive”.

With `COc1cc(NCc2ccc3nc(N)nc(N)c3c2C)cc(OC)c1OC`, the Potency is 6.92 µM (active).

A further assay addresses Cytochrome P450 2C9 (Homo sapiens) (UniProt P11712). In words: Cytochrome P450 family 2 subfamily C member 9 (CYP2C9) small molecule antagonists: luciferase biochemical (cell-free) qHTS assay (AID 1645842). Note: nearly all actives have a fitted effect of over 55% in size. Note: potency is the fitted concentration of half-maximal effect. The conditions noted are these: P450-Glo CYP2C9 enzyme assay, luciferin luminescence; series mostly up to 57.4 µM. The essentials:
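Luminescence, after 20 min with luciferin detection reagent, reflected CYP2C9 turnover during a 1 h NADPH-driven reaction at 37C. Enzyme-substrate mix contained 0.4% bovine serum albumin and was preincubated with compound 10 min at room temperature.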
Turning to `Cc1ncc([N+](=O)[O-])n1CCO`, the Potency result is “inactive”.

In the case of `S=P(N1CC1)(N1CC1)N1CC1`, the Potency was 36.4 µM (active).

On to `CO[C@@H]1[C@@H](OC(N)=O)[C@@H](O)[C@H](Oc2ccc3c(O)c(NC(=O)c4ccc(O)c(CC=C(C)C)c4)c(=O)oc3c2C)OC1(C)C`, for which the Potency is 3.09 µM (active).

Turning to `COc1c(N2CCNC(C)C2)c(F)cc2c(=O)c(C(=O)O)cn(C3CC3)c12` (stereo not drawn), the Potency entry is “inactive”.

`Cc1ccnc2c1NC(=O)c1cccnc1N2C1CC1`: the Potency entry is “inactive”.

Regarding `CCOc1cc(N)c(Cl)cc1C(=O)NCC1CN(Cc2ccc(F)cc2)CCO1` (stereo not drawn), the Potency entry is “inactive”.

As to `CCn1cc(C(=O)O)c(=O)c2cc(F)c(N3CCNCC3)cc21`, the Potency result was “inactive”.

For the molecule `CN1CCN(c2c(F)cc3c(=O)c(C(=O)O)cn(CCF)c3c2F)CC1`, the Potency result is “inactive”.

With `CC(=O)[C@H]1CC[C@H]2[C@@H]3CC=C4C[C@@H](O)CC[C@]4(C)[C@H]3CC[C@]12C`, the Potency result was “inactive”.

As to `COc1ncnc(NS(=O)(=O)c2ccc(N)cc2)c1OC`, the Potency result is “inactive”.

For the molecule `CC(C)(Sc1cc(C(C)(C)C)c(O)c(C(C)(C)C)c1)Sc1cc(C(C)(C)C)c(O)c(C(C)(C)C)c1`, the Potency entry was “inactive”.

Regarding `O=c1cc(O)c(Cl)c[nH]1`, the Potency result was “inactive”.

Take `Cc1noc(NS(=O)(=O)c2ccc(N)cc2)c1C`: the Potency result was “inactive”.

Take `COc1cccc(N(C)C(=S)Oc2ccc3c(c2)CCCC3)n1`: the Potency entry is “inactive”.

`O=c1oc2c(O)c(O)cc3c(=O)oc4c(O)c(O)cc1c4c23`: the Potency entry was “inactive”.

As for `Cc1nnc(NS(=O)(=O)c2ccc(N)cc2)s1`, the Potency was 17.4 µM (active).

Take `Nc1ccc(S(=O)(=O)Nc2ccccn2)cc1`: the Potency entry is “inactive”.

For the molecule `NNC(=O)c1ccncc1`, the Potency entry is “inactive”.

Consider `CCOC(=O)c1ccc(C#Cc2ccc3c(c2)C(C)(C)CCS3)nc1`, for which the Potency entry was “inactive”.

As to `CNC1CCCN(c2c(F)cc3c(=O)c(C(=O)O)cn(C4CC4)c3c2OC)C1` (stereo not drawn), the Potency entry was “inactive”.

Take `CCN[C@H]1C[C@H](C)S(=O)(=O)c2sc(S(N)(=O)=O)cc21`: the Potency result was “inactive”.

Consider `O=C(NCC1CN(c2ccc(N3CCOCC3=O)cc2)C(=O)O1)c1ccc(Cl)s1` (stereo not drawn), for which the Potency is 8.71 µM (active) and 3.79 µM (active).

Turning to `CCn1cc(C(=O)O)c(=O)c2cc(F)c(N3CCNCC3)nc21`, the Potency result is “inactive”.

As for `O=C(O)CSCC(=O)NC1CCSC1=O` (stereo not drawn), the Potency entry was “inactive”.

Regarding `CNNCc1ccc(C(=O)NC(C)C)cc1`, the Potency result is “inactive”.

Consider `CCCOc1ccc(C(=O)OCCN(CC)CC)cc1N`, for which the Potency result was “inactive”.

As to `COc1cc2c(Nc3ccc(Br)cc3F)ncnc2cc1OCC1CCN(C)CC1`, the Potency entry is “inactive”.

On to `COc1cc([C@@H]2c3cc4c(cc3[C@H](O)[C@H]3COC(=O)[C@H]23)OCO4)cc(OC)c1OC`, for which the Potency is 1.55 µM (active).

With `COc1ccccc1OCC(O)COC(N)=O` (stereo not drawn), the Potency result was “inactive”.

For `O=NN(CCCl)C(=O)NC1CCCCC1`, the Potency entry is “inactive”.

On to `CN1CCN(c2c(F)cc3c(=O)c(C(=O)O)cn4c3c2OCN4C)CC1`, for which the Potency entry was “inactive”.

In the case of `COc1cc(NCc2ccc3nc(N)nc(N)c3c2C)cc(OC)c1OC`, the Potency was 12.3 µM (active).
